# Results taken from PubChem BioAssay (Tox21).
# Inconclusive results are not listed. A call without a number means that no potency is given here. Calls of active or inactive are those of the source. Unless noted, calls come from the whole dose curve; as a rule, active = well fitted curve in the direction sought with a large enough effect in the repeat runs; inconclusive = weak or mixed curves; inactive = no such curve, though single readings can be large; an effect the other way counts as inactive or inconclusive.
# Legend:
# [1] = qHTS assay for identifying genotoxic compounds that show differential cytotoxicity against isogenic chicken DT40 cell lines with known DNA damage response pathways - wild type cell line (AID 743012); note: nearly all actives have a fitted effect of over 60% in size; note: potency is the fitted concentration of half-maximal effect
# In short: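 CellTiter-Glo luminescence readout of viability in wild type DT40 cells after 40 h compound exposure at 37 C/5% CO2; 300 cells/well; reagent incubated 30 min at room temperature before reading.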
# [2] = qHTS assay for identifying genotoxic compounds that show differential cytotoxicity against isogenic chicken DT40 cell lines with known DNA damage response pathways - Rev3 mutant cell line (AID 743014); note: nearly all actives have a fitted effect of over 55% in size; note: potency is the fitted concentration of half-maximal effect
# [3] = qHTS assay for identifying genotoxic compounds that show differential cytotoxicity against isogenic chicken DT40 cell lines with known DNA damage response pathways - Rad54/Ku70 mutant cell line (AID 743015); note: nearly all actives have a fitted effect of over 60% in size; note: potency is the fitted concentration of half-maximal effect
# [4] = biological target: Androgen receptor (Homo sapiens) (UniProt P10275); test: qHTS assay to identify small molecule agonists of the androgen receptor (AR) signaling pathway using the MDA cell line (AID 743040; note: nearly all actives have a fitted effect of over 20% in size; note: potency is the fitted concentration of half-maximal effect)
# Androgen receptor (Homo sapiens), sequence (P10275 whole entry, looked up): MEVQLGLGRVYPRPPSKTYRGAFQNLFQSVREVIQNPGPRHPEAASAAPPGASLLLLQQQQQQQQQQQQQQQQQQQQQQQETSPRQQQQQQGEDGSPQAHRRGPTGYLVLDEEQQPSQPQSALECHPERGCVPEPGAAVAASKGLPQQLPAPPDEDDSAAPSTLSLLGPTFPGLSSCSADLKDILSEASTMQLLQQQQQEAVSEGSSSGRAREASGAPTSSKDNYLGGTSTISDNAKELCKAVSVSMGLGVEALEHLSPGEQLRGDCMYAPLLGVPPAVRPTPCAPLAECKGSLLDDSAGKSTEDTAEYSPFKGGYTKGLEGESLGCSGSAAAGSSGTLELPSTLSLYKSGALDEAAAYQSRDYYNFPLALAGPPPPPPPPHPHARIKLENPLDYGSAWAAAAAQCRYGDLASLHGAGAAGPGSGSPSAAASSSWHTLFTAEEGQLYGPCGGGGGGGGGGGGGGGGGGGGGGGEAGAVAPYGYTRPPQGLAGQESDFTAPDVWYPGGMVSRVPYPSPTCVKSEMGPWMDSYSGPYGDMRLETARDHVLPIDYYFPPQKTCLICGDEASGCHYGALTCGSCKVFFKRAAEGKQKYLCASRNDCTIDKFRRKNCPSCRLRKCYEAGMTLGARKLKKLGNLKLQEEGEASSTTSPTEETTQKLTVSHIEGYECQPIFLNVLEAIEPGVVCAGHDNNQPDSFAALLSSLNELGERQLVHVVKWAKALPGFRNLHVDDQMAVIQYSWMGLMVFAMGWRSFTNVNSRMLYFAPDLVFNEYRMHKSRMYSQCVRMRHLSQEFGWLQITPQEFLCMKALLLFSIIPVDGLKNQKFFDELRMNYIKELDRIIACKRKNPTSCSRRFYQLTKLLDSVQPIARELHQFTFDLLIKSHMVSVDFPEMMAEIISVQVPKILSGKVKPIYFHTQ
# In short: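 Stable MMTV-luciferase reporter in MDA-kb2 cells; note the promoter carries GR as well as AR response elements. 16 h compound treatment, 37C, 0% CO2; ONE-Glo luminescence endpoint.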
# [5] = qHTS assay to identify small molecule antagonists of the androgen receptor (AR) signaling pathway using the MDA cell line - cell viability counter screen (AID 743041; note: nearly all actives have a fitted effect of over 45% in size; note: potency is the fitted concentration of half-maximal effect)
# In short: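 Using the breast carcinoma line MDA-kb2 AR-luc, test chemicals were co-incubated with R1881 for 16 h; CellTiter-Fluor reagent, added at 15.5 h, provided a fluorescence measure of live cells.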
# [6] = biological target: Androgen receptor (Homo sapiens) (UniProt P10275); test: qHTS assay to identify small molecule antagonists of the androgen receptor (AR) signaling pathway using the MDA cell line (AID 743042; note: nearly all actives have a fitted effect of over 55% in size; note: potency is the fitted concentration of half-maximal effect)
# In short: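 Antagonist mode: compounds plus R1881 agonist added to MDA-kb2 AR-luc cells, incubated 16 h at 37C. Luciferase reporter luminescence quantified, with multiplexed CellTiter-Fluor readout for cell viability.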
# [7] = qHTS assay to identify small molecule antagonists of the glucocorticoid receptor (GR) signaling pathway - cell viability counter screen (AID 720693); note: nearly all actives have a fitted effect of over 55% in size; note: potency is the fitted concentration of half-maximal effect
# [8] = qHTS assay to identify small molecule antagonists of the androgen receptor (AR) signaling pathway - cell viability counter screen (AID 743033; note: nearly all actives have a fitted effect of over 45% in size)
# [9] = biological target: Androgen receptor (Homo sapiens) (UniProt P10275); test: qHTS assay to identify small molecule antagonists of the androgen receptor (AR) signaling pathway (AID 743035; active = well fitted inhibition curve with a large enough effect in the signal ratio in the repeat runs, not every such curve was filed as active; the % refers to the signal ratio; note: potency is the fitted concentration of half-maximal effect)
# In short: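 AR-bla HEK293 reporter cells; 4 h settle at 37C/5% CO2; compound + R1881 agonist, 16 h at 37C; LiveBLAzer B/G FRET substrate 2 h RT; fluorescence intensity read. qHTS format.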
# [10] = biological target: Androgen receptor (Homo sapiens) (UniProt P10275); test: qHTS assay to identify small molecule agonists of the androgen receptor (AR) signaling pathway (AID 743036; active = well fitted activation curve with a large enough effect in the signal ratio in the repeat runs, with a control signal flat, not every such curve was filed as active; the % refers to the signal ratio; note: potency is the fitted concentration of half-maximal effect)
# In short: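 AR-UAS-bla HEK293 cells, plated 4 h before dosing, were treated with compound for 16 h at 37C. beta-Lactamase reporter read after 2 h with LiveBLAzer B/G FRET substrate at room temperature.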
smiles,measurement,setting,value
Cc1cc2nc3ccc(=[N+](C)C)cc-3sc2cc1N,Potency,[1],0.596 µM (active)
same,Potency,[2],2.11 µM (active)
same,Potency,[3],0.596 µM (active)
same,Potency,[4],inactive
same,Potency,[5],8.41 µM (active)
same,Potency,[6],4.22 µM (active)
CC(=N\O)/C(C)=N/O,Potency,[7],inactive
same,Potency,[5],inactive
CCCCCCCCCCCC[N+](C)(C)CCCS(=O)(=O)[O-],Potency,[7],inactive
same,Potency,[3],27.6 µM (active)
same,Potency,[5],inactive
COCCOC,Potency,[7],inactive
same,Potency,[8],inactive
same,Potency,[5],inactive
CC(C)C(OC(=O)c1ccccc1)C(C)(C)COC(=O)c1ccccc1 (centres undefined),Potency,[1],21.7 µM (active)
same,Potency,[2],27.3 µM (active)
same,Potency,[3],24.3 µM (active)
same,Potency,[5],inactive
Cc1nccn1-c1ccc(Sc2cccc(C3(C(N)=O)CCOCC3)c2)cc1,Potency,[1],0.77 µM (active)
same,Potency,[2],1.54 µM (active)
same,Potency,[3],1.37 µM (active)
same,Potency,[5],15.4 µM (active)
CN(C)CCOC1=Cc2ccccc2Sc2ccc(Cl)cc21,Potency,[1],5.31 µM (active)
same,Potency,[2],6.68 µM (active)
same,Potency,[3],5.96 µM (active)
Cc1ccc(S(=O)(=O)NC2CCCCC2)cc1,Potency,[7],inactive
same,Potency,[8],inactive
same,Potency,[5],inactive
CC(C)(O)c1ccccc1CC[C@@H](SCC1(CC(=O)O)CC1)c1cccc(/C=C/c2ccc3ccc(Cl)cc3n2)c1,Potency,[1],inactive
same,Potency,[2],inactive
same,Potency,[3],inactive
same,Potency,[8],inactive
same,Potency,[9],inactive
same,Potency,[4],inactive
same,Potency,[5],inactive
same,Potency,[6],inactive
CC1C2CC(CC2C2CCCC(O)C2)C1(C)C (centres undefined),Potency,[7],inactive
same,Potency,[2],24.3 µM (active)
same,Potency,[5],inactive
CC(=O)OCC(=O)[C@H]1CC[C@H]2[C@@H]3CCC4=CC(=O)CC[C@]4(C)[C@H]3CC[C@]12C,Potency,[7],inactive
same,Potency,[8],inactive
same,Potency,[9],inactive
same,Potency,[10],0.0301 µM (active)
same,Potency,[4],9.44 µM (active)
same,Potency,[5],inactive
same,Potency,[6],inactive
CC(CCO)CCc1ccccc1 (centres undefined),Potency,[7],inactive
same,Potency,[3],inactive
CCCOc1ccc(S(=O)(=O)N2CCN(CC)CC2)cc1-c1nc2c(CC)n(Cc3ccccn3)nc2c(=O)[nH]1,Potency,[7],inactive
same,Potency,[8],inactive
same,Potency,[5],inactive
CNC(=S)NC,Potency,[1],61.1 µM (active)
same,Potency,[2],43.3 µM (active)
same,Potency,[3],61.1 µM (active)
same,Potency,[4],inactive
CO[C@@]12[C@H](COC(N)=O)C3=C(C(=O)C(C)=C(N)C3=O)N1C[C@@H]1N[C@@H]12,Potency,[7],23.9 µM (active)
same,Potency,[8],inactive
O=C(Nc1ccccc1)Nc1ccccc1,Potency,[7],inactive
same,Potency,[2],48.8 µM (active)
same,Potency,[5],inactive
CC[C@@H]([C@H](C)O)n1ncn(-c2ccc(N3CCN(c4ccc(OC[C@@H]5CO[C@@](Cn6cncn6)(c6ccc(F)cc6F)C5)cc4)CC3)cc2)c1=O,Potency,[1],1.19 µM (active)
same,Potency,[2],1.88 µM (active)
same,Potency,[3],1.68 µM (active)
same,Potency,[8],inactive
same,Potency,[5],inactive
CCCCCCCCCCCC[N+](C)(C)CC(=O)[O-],Potency,[1],27.3 µM (active)
same,Potency,[2],27.3 µM (active)
same,Potency,[3],61.1 µM (active)
same,Potency,[5],inactive
Nc1ccc(C(=O)OCCCOC(=O)c2ccc(N)cc2)cc1,Potency,[7],inactive
same,Potency,[8],inactive
same,Potency,[5],inactive
CC1(C)O[C@@H]2C[C@H]3[C@@H]4CCC5=CC(=O)C=C[C@]5(C)[C@H]4[C@@H](O)C[C@]3(C)[C@]2(C(=O)CO)O1,Potency,[7],inactive
same,Potency,[3],inactive
same,Potency,[8],inactive
COC(=O)Nc1nc2ccc(C(=O)c3cccs3)cc2[nH]1,Potency,[1],0.15 µM (active)
same,Potency,[2],0.211 µM (active)
same,Potency,[3],0.237 µM (active)
same,Potency,[5],inactive
O=C(O)C(Cc1cc(I)c(O)c(I)c1)c1ccccc1 (centres undefined),Potency,[1],inactive
same,Potency,[2],inactive
same,Potency,[3],inactive
same,Potency,[8],inactive
Nc1nc(Cl)nc2c1ncn2[C@@H]1O[C@H](CO)[C@@H](O)[C@@H]1F,Potency,[1],0.0019 µM (active)
same,Potency,[2],0.0019 µM (active)
same,Potency,[3],0.0024 µM (active)
same,Potency,[8],inactive
same,Potency,[5],inactive
CCCCN(CCCC)C(=S)SSC(=S)N(CCCC)CCCC,Potency,[2],inactive
same,Potency,[3],inactive
same,Potency,[5],inactive
CCC(=O)Oc1ccc(/C(CC)=C(\CC)c2ccc(OC(=O)CC)cc2)cc1,Potency,[1],48.6 µM (active)
same,Potency,[2],54.5 µM (active)
same,Potency,[3],48.6 µM (active)
same,Potency,[8],inactive
same,Potency,[5],inactive
CCC1(C)CC(=O)NC1=O (centres undefined),Potency,[1],inactive
same,Potency,[3],inactive
same,Potency,[5],inactive
CCCCC(CC)COC(=O)COc1ccc(Cl)cc1C (centres undefined),Potency,[7],inactive
same,Potency,[2],68.6 µM (active)
same,Potency,[5],inactive
C[Si](NC1CCCCC1)(NC1CCCCC1)NC1CCCCC1,Potency,[7],inactive
same,Potency,[2],61.1 µM (active)
same,Potency,[5],inactive
COc1cc2c(cc1OC)-c1cc(=Nc3c(C)cc(C)cc3C)n(C)c(=O)n1CC2,Potency,[1],2.66 µM (active)
same,Potency,[2],4.22 µM (active)
same,Potency,[3],6.68 µM (active)
same,Potency,[9],19 µM (active)
same,Potency,[4],inactive
same,Potency,[6],29.8 µM (active)
COCc1c(C(C)C)nc(C(C)C)c(/C=C/[C@@H](O)C[C@@H](O)CC(=O)O)c1-c1ccc(F)cc1,Potency,[1],0.075 µM (active)
same,Potency,[2],0.0133 µM (active)
same,Potency,[3],0.298 µM (active)
same,Potency,[4],13.3 µM (active)
same,Potency,[5],inactive
same,Potency,[6],inactive
O=C(c1ccc(O)cc1)c1ccc(Cl)cc1,Potency,[2],62.4 µM (active)
same,Potency,[3],55.6 µM (active)
same,Potency,[8],inactive
ON(Cc1ccccc1)Cc1ccccc1,Potency,[1],inactive
same,Potency,[2],inactive
same,Potency,[3],inactive
same,Potency,[8],inactive
same,Potency,[9],inactive
same,Potency,[10],inactive
same,Potency,[4],inactive
same,Potency,[5],inactive
same,Potency,[6],inactive
